The entries come from a sample that favours hits as a whole.
L3MBTL1 block = L3MBTL1 (human) inhibition. AlphaScreen L3MBTL1–H3K9me1 peptide binding. Potency, µM (titrated, usually from 57.1 µM), inactives show top-dose activity, negative = inhibition, hits mostly inhibitors. hit rate 0.66% among 230,000; note: nearly all actives have a fitted effect of over 60% in size
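L3MBTL1 (50 nM) pre-complexed 30 min with biotinylated H3(1-15)K9me1 peptide (75 nM), then compounds added for 30 min at room temperature; AlphaScreen streptavidin donor/nickel chelate acceptor beads (10 ug/mL final) read after 30 min dark incubation.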
APE1 inh-1 = APE1 (human) endonuclease inhibition; P27695; recombinant APE1, TAMRA/BHQ-2 abasic DNA cleavage fluorescence; Potency, µM (highest dose often 65.8 µM), without a hit: at the highest dose activity change, negative = inhibition, hits mostly inhibitors; hit rate 0.35% among 350,000; AID 2517;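 note: plate controls were vehicle for no effect and reference inhibitor for full effect; nearly all actives have a fitted effect of over 55% in size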
Target sequence (P27695 whole entry, looked up): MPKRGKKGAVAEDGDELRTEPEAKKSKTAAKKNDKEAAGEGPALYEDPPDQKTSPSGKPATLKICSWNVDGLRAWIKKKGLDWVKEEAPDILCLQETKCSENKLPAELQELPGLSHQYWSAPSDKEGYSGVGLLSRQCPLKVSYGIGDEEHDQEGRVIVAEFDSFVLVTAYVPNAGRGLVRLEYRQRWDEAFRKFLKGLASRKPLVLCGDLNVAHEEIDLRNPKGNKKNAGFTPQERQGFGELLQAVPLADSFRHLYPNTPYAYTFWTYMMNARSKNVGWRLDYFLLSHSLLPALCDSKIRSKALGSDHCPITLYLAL
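APE1 at 0.75 nM final was preincubated with compound 15 min at room temperature, then 50 nM double-stranded THF abasic-site substrate (5'-TAMRA/3'-BHQ-2) was added. Fluorescence (ex 525/em 598 nm) was read kinetically; third-minus-first read gave activity.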
BLM inh = inhibitors of human Bloom syndrome helicase BLM; P54132; recombinant BLM DNA unwinding, fluorescence dequenching; Potency, µM (top dose mostly 56.1 µM), inactives show top-dose activity change, negative = inhibition, most hits filed as inhibitors; hit rate 0.2% among 350,000;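 note: plate controls were vehicle for no effect and no enzyme for full effect; nearly all actives have a fitted effect of over 35% in size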
RECQ1 helicase = RECQ1 (human) helicase inhibition; P46063; RECQ1 DNA unwinding, red fluorescence kinetic read; Potency, µM (titrated, usually from 57.3 µM), without a hit: at the top dose activity, negative = inhibition, most hits filed as inhibitors; hit rate 0.54% among 240,000;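 note: plate controls were vehicle for no effect and no enzyme for full effect; nearly all actives have a fitted effect of over 30% in size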
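RECQ1T1 50 nM; forked duplex (20 bp + 30-nt ss tails) 200 nM, ATP 2 mM final; pH 8.0, 2 mM MgCl2, 2.5 ug/ml poly(dI-dC); 15 min compound preincubation; discontinuous kinetic read over 2 h at RT.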
KAT2A inh = GCN5L2 (KAT2A) acetyltransferase inhibition | hit rate 0.21% among 390,000 | Q92830 | AID 504327 | Potency, µM (top dose mostly 58.9 µM), without a hit: at the top dose activity change, negative = inhibition, actives largely listed as inhibitors | GCN5L2 HAT assay, ThioGlo1 CoA-SH fluorescence
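Enzyme at 20nM final was mixed with library compounds for 15 min at room temperature. Peptide H3(1-25) at 75uM, acetyl-CoA at 70uM and ThioGlo1 at 50uM were then added. Plates were read immediately and after 20 min (Ex340nm/Em540nm).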
JMJD2E inh = inhibitors of human JMJD2E histone demethylase; B2RXH2; AID 2147; Potency, µM (doses to about 57.1 µM), for inactives: top-dose activity change, negative = inhibition, actives largely listed as inhibitors; hit rate 1.6% among 230,000; JMJD2E catalytic domain, FDH-coupled NADH fluorescence (FDH is formaldehyde dehydrogenase);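 note: 0% = wells with enzyme and -100% = buffer wells without enzyme; nearly all actives have a fitted effect of over 50% in size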
Target sequence (B2RXH2 1-337 limits assumed): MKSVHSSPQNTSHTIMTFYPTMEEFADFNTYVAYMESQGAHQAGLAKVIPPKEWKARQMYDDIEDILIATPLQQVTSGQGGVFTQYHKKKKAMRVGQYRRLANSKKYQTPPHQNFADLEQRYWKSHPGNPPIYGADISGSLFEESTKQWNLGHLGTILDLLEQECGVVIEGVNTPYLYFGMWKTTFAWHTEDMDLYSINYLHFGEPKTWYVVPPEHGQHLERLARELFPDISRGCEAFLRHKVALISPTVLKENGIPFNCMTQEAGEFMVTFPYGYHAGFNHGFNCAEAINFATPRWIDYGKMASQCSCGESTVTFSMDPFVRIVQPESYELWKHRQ
DNA dye displace = displaces fluorescent dye from DNA, flagging APE1 artifacts. shares compounds with APE1 inh-1. DNA fluorescent dye displacement counterscreen, fluorescence. Potency, µM (doses to about 28.5 µM), inactives show at the highest dose activity change, negative = inhibition, most hits filed as inhibitors. hit rate 7% among 480;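 note: loss of thiazole orange fluorescence as the dye is displaced from duplex DNA; 0% = ThO with dsDNA and no compound and -100% = ThO without dsDNA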
EndoIV counter = Endo IV (E. coli) inhibition counter-screen. shares compounds with APE1 inh-1. E. coli Endo IV, fluorogenic AP-site DNA cleavage. Potency, µM (doses to about 27.1 µM), for the others: at the top dose activity change, negative = inhibition, hits mostly inhibitors. hit rate 4% among 560;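 note: plate controls were uninhibited enzyme wells for no effect and no enzyme buffer wells for full effect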
APE1 inh-2 = confirmation of inhibitors of human APE1 endonuclease. shares compounds with APE1 inh-1. purified APE1, fluorogenic abasic-site DNA cleavage. Potency, µM (titrated, usually from 57.1 µM), for the others: at the highest dose activity change, negative = inhibition, actives largely listed as inhibitors. hit rate 44% among 750. AID 2572; note: nearly all actives have a fitted effect of over 30% in size
APE1 FP = displaces DNA from human APE1 in FP assay | hit rate 7% among 480 | AID 2573 | APE1 binding to TAMRA-labelled double-stranded DNA, fluorescence polarization displacement | shares compounds with APE1 inh-1 | Potency, µM (titrated, usually from 28.5 µM), without a hit: at the top dose activity, negative = inhibition, most hits filed as inhibitors
The depositor's hits bear a star; i = inactive; ? = inconclusive; · = not tested or not shown; ! = a repeat was not active; [ ] = remark or other dose. Unless noted, calls come from the whole dose curve; as a rule, active = well fitted curve in the direction sought with a large enough effect; inconclusive = small, poorly fitted or top-dose-only effect, or another doubt; inactive = no such curve, though single readings can be large; an effect the other way counts as inactive or inconclusive. Unless noted, % is set by controls: 0 for no effect and ±100 for the full control effect; potency is the fitted concentration of half-maximal effect.

SMILES	L3MBTL1 block	APE1 inh-1	BLM inh	RECQ1 helicase	KAT2A inh	JMJD2E inh	EndoIV counter	APE1 inh-2	others
O=C(OCCN1CCOCC1)c1ccccc1	3%	27%	-6%	·	-2%	·	·	·
CC(C)(C)OC(=O)N1CCC(c2c(C(=O)N3CCN(c4ccccn4)CC3)cnn2-c2ccccc2Cl)CC1	·	·	-3%	·	0%	·	·	·
CCC[C@H](NC(=O)[C@H](Cc1ccc(O[S+](=O)([O-])O)cc1)NC(=O)OC(C)(C)C)C(=O)NCC(=O)N[C@@H](Cc1c[nH]c2ccccc12)C(=O)N[C@@H](CCC)C(=O)N[C@@H](CC(=O)OCCc1ccccc1)C(=O)O	·	-2%	-1%	-11%	-5%	·	·	·
CCOC(=O)CN1C(=O)S/C(=C/c2ccc(N3CCCCC3)o2)C1=O	4%	15%	-4%	i	-2%	-1%	·	·
COc1ccc(OC)c(/C(C)=N/Nc2ccc(C(=O)O)cc2)c1	-16%	28µM*	-4%	-16%	-1%	?	3%	?	DNA dye displace=0%;APE1 FP=-14%
Cc1cc(C(=O)N/N=C/c2ccc([N+](=O)[O-])s2)n[nH]1	-14%	-5%	-7%	-9%	-14%	-9%	·	·
CN(C)S(=O)(=O)c1cccc(NC(=O)c2cc(=O)[nH]c(=O)[nH]2)c1	·	-6%	-2%	·	0%	·	·	·
CN(C)[C@H]1C(=O)C(C(=O)NCN2CCCC2)=C(O)[C@]2(O)C(=O)C3=C(O)c4c(O)cccc4[C@@](C)(O)[C@H]3C[C@@H]12	·	·	-13%[21.4 µM]	-21%[25.9 µM]	?	11µM*	-9%	-11%[24.4 µM]	DNA dye displace=5%;APE1 FP=?
Cc1noc(C)c1-c1ccc2ncnc(NCc3cccs3)c2c1	·	14µM*	-9%	3%	-16%	·	-52%[57.1 µM]	32µM*	DNA dye displace=?;APE1 FP=36%[57.1 µM]
COc1ccccc1C1CN(c2ccccc2)N=C1c1cccs1 (centres undefined)	·	1%	-7%	-9%	0%	?	·	?
C=CC(=O)NCC1OCCc2ccccc21 (centres undefined)	8%	0%	-2%	i	-6%	0%	·	·
COc1cnc(-c2ccccn2)nc1Oc1cccc(C(F)(F)F)c1	·	-9%	-2%	·	0%	·	·	·
S=C(S)O[C@@H]1C[C@@H]2C[C@H]1[C@@H]1CCC[C@H]21	·	?	1%	-20%	-19%	40%	·	·
CC(C)(C)NC(=O)C(c1ccc(F)cc1)N(Cc1ccco1)C(=O)CCC(=O)Nc1nccs1 (centres undefined)	·	68%	0%	·	0%	·	·	·
Nc1ncc(N=Nc2cc(C(=O)O)ccc2Cl)s1	·	8.9µM*	-3%	?	-3%	25µM*	96%	?	DNA dye displace=-6%;APE1 FP=?
O=C(CCN1C(=O)c2ccccc2S1(=O)=O)Nc1ccc(C(=O)O)cc1	11%	-2%	-4%	·	-13%	·	·	·
O=c1ccn(CCc2c[nH]c3ccccc23)c2c1CCCC2	?	0.079µM*	8%	-2%	8%	-17%	-5%	-7%[24.4 µM]	DNA dye displace=-5%;APE1 FP=4%
CCOc1ccc(C(NC(=O)CC)c2c(O)ccc3ccccc23)cc1 (centres undefined)	1%	-18%	-8%	·	-23%	·	·	·
COc1ccc(OC)c(/C=N/NC(=O)c2ccc(=O)[nH]n2)c1	-17%	-2%	-11%	3%	2%	4%	·	·
CSc1nsc(/C=C/Nc2ccc(F)cc2)c1C#N	-6%	-5%	-12%	11%	0%	?	·	·
c1ccc(-c2nc(-c3ccccn3)nc(-c3ccccn3)n2)nc1	·	2%	6%	2%	-9%	?	·	·
CC1=N/C(=C/c2ccco2)C(=O)O1	·	25µM*	2%	?	-28%	?	9%	35µM*	DNA dye displace=-6%;APE1 FP=-19%
COc1ccc(S(=O)(=O)Nc2cc(SCC(=O)O)c(O)c3ccccc23)cc1	·	26%	-21%	·	73%	·	·	·
COC(=O)NC/C=C\c1nc(CCCO)co1	·	23%[12.4 µM]	0%[12.4 µM]	i[11.5 µM]	·	·	·	·
O=C1C2=CC[C@H]3C(=O)N(C[C@@H]4CCCO4)C(=O)[C@@H]3[C@@H]2[C@H](O)[C@@H]2O[C@H]12	·	?	2%[12.4 µM]	12%[11.5 µM]	·	·	·	·
SMILES	L3MBTL1 block	APE1 inh-1	BLM inh	RECQ1 helicase	KAT2A inh	JMJD2E inh	EndoIV counter	APE1 inh-2	others
O=C(OCC(=O)N1CCCCCC1)c1ccc(Cl)c(S(=O)(=O)N2CCCC2)c1	-24%	?	-7%	-18%	1%	13%	8%	?	DNA dye displace=17%;APE1 FP=-5%
Oc1ccc(COc2cccc3ccccc23)c2cccnc12	-3%	-1%	·	·	-15%	·	·	·
Cc1c(C(=O)O)c(O)cc2c1C(=O)c1c(O)c([C@H]3O[C@H](CO)[C@@H](O)[C@H](O)[C@H]3O)c(O)c(O)c1C2=O	·	10µM*!	-11%	32µM*!	?	7.9µM*	-118%[57.1 µM]	3.2µM*	DNA dye displace=?;APE1 FP=?
C=CCn1c(=O)n([C@@H]2O[C@H](CO)[C@@H](O)[C@H]2O)c2nc(N)[nH]c(=O)c21	·	-1%	·	·	·	·	·	·
O=C1c2ccc(O)c(O)c2C(=O)c2c(O)ccc(O)c21	·	3.2µM*	-27%	32µM*	?	3.5µM*	14µM*	4µM*
O=C1CCC([N+](=O)[O-])C(c2cccc([N+](=O)[O-])c2)N1 (centres undefined)	·	0.11µM*	0%	-4%	0%	4%	-1%	-5%[24.4 µM]	DNA dye displace=-7%;APE1 FP=-2%
Cc1cc(C)c(S(=O)(=O)/N=C2\C=C(NS(=O)(=O)c3ccccc3)C(=O)c3ccccc32)c(C)c1	·	-20%	-12%	·	-13%	·	·	·
O=C1CC(c2ccco2)CC(O)=C1C=NCCO (centres undefined)	-18%	23%	0%	i	-2%	-11%	·	·
CN(C)c1ncc2nc(-c3ccc(Cl)cc3)c(=O)n(C3CC3)c2n1	·	17%	2%	i	-21%	·	·	·
O=C(Oc1ccc2c(c1)OCO2)c1cc2c(s1)CCC2	-91%	?	3%	?	?	?	2%	11µM*	DNA dye displace=-16%;APE1 FP=?

Source: PubChem
